The text below walks through data of PubChem BioAssay.

Activity calls are given as the source filed them.

Experiment [1] has as its system Plasmodium falciparum Sir2 (PF13_0152, Sir2A). Description: Plasmodium falciparum Sir2A binding compounds – biochemical, small-molecule microarray, 635 nm fluorescence, primary screen (AID 1098).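 Further: score merges spot fluorescence intensity with its signal-to-noise ratio.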 The following applies: fluorescence 635 nm, higher = more signal.
The nature of experiment [2]: probe aDKK1 binding to arrayed compounds – biochemical, biotinylated probe, 635/667 nm fluorescence, primary screen (AID 1099).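 Further: score merges 667nm spot fluorescence with signal to noise across triplicate slides; reference of the scale not given here.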 As to conditions: small-molecule microarray, higher = more signal.
Experiment [3] is described as follows: probe aCHRDL2 binding to arrayed compounds – biochemical, biotinylated probe, 635/667 nm fluorescence, primary screen (AID 1100). As to conditions: small-molecule microarray, higher = more signal.
The nature of experiment [4]: change in splice reporter luminescence, either direction, cell-based, HEK293, spliceosome inhibition project, primary screen (AID 1101).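 Further: HEK293 cells carrying a splicing-competent luciferase reporter gene; test concentration not given here.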 The following applies: HEK293 splicing luciferase reporter, 24 h, higher = more signal, called active from +8 up or from −8 down.
Experiment [5] addresses Fibroblast growth factor 10 (Homo sapiens) (UniProt O15520). As to the kind of experiment: compounds binding fibroblast growth factor 10 – biochemical, small-molecule microarray, 635 nm fluorescence, primary screen (AID 1102). As to conditions: FGF10 binding, fluorescence 635 nm, higher = more signal.
Experiment [6] concerns glycogen synthase kinase-3 (GSK3A per assay name; protocol says GSK3B). As to the kind of experiment: compounds binding glycogen synthase kinase-3 – biochemical, small-molecule microarray, 635 nm fluorescence, GSK3A, primary screen (AID 1103). Further: the record names both GSK3A and GSK3B. As to conditions: fluorescence 635 nm, higher = more signal.
The target of experiment [7] is Epidermal growth factor receptor (Homo sapiens) (UniProt P00533). As to the kind of experiment: compounds binding epidermal growth factor receptor – biochemical, small-molecule microarray, 635 nm fluorescence, primary screen (AID 1104).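 Further: score merges 667 nm emission intensity with spot signal to noise over triplicate slides.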 As to conditions: EGFR binding, higher = more signal.
Sequence of Epidermal growth factor receptor (Homo sapiens) (P00533 whole entry, looked up): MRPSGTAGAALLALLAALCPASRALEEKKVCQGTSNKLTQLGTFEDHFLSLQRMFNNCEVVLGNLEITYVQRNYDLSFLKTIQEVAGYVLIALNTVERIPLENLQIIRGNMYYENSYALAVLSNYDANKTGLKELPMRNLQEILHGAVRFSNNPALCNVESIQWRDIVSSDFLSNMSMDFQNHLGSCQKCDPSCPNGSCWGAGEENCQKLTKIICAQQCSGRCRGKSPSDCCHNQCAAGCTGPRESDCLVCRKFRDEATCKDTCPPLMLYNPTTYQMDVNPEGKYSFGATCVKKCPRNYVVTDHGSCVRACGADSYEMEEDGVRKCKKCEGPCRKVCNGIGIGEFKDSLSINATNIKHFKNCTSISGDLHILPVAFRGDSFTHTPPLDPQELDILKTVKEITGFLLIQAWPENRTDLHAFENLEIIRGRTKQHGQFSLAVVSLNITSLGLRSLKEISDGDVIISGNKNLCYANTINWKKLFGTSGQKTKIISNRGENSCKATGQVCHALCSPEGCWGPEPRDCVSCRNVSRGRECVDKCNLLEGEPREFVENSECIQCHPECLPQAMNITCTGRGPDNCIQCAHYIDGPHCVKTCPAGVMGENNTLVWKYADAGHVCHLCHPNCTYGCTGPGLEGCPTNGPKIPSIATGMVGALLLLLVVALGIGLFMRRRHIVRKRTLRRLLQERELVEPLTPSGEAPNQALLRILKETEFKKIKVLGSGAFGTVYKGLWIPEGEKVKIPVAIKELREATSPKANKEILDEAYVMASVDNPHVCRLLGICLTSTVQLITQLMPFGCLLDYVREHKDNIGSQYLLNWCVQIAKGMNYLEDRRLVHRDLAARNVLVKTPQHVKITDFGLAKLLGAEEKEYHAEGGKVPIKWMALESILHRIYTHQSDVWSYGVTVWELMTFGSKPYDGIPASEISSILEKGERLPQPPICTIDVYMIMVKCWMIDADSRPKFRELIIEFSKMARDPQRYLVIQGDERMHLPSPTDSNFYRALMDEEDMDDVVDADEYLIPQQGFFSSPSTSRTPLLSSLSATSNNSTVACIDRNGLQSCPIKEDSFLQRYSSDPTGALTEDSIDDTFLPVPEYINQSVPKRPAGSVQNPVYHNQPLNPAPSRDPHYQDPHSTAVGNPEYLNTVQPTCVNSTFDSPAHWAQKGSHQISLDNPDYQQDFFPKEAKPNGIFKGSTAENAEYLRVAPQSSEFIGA
Experiment [8] concerns the target Follistatin-related protein 3 (Homo sapiens) (UniProt O95633). Description: compounds binding follistatin-related protein 3 – biochemical, small-molecule microarray, 635 nm fluorescence, primary screen (AID 1105).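 Further: score merges emission near 667 nm and signal to noise per printed spot across three slides.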 As to conditions: FSTL3 binding, higher = more signal.
Experiment [9] deals with Dickkopf-related protein 1 (Homo sapiens) (UniProt O94907). Description: small molecules binding DKK1 protein – biochemical, small-molecule microarray, 635 nm fluorescence scan, primary screen (AID 1106).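 Further: score merges emission near 667 nm with signal to noise over three replicate slides.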 The following applies: higher = more signal.
Sequence of Dickkopf-related protein 1 (Homo sapiens) (O94907 whole entry, looked up): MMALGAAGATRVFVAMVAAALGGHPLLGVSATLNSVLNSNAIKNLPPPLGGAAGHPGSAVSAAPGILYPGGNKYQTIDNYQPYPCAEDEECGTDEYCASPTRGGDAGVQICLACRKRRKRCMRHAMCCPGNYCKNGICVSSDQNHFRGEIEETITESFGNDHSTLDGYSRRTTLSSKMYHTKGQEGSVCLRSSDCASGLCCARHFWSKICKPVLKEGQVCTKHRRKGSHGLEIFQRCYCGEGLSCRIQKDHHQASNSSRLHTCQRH
Experiment [10] relates to Inhibin beta A chain (activin A). As to the kind of experiment: small molecules binding activin A – biochemical, small-molecule microarray, 635 nm fluorescence scan, primary screen (AID 1107).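 Further: mouse activin A protein probed at 4.33 µg/mL on printed slides; score merges bound-protein fluorescence near 667 nm with spot signal-to-noise.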 As to conditions: INHBA, higher = more signal.

Sequence of Fibroblast growth factor 10 (Homo sapiens) (O15520 whole entry, looked up): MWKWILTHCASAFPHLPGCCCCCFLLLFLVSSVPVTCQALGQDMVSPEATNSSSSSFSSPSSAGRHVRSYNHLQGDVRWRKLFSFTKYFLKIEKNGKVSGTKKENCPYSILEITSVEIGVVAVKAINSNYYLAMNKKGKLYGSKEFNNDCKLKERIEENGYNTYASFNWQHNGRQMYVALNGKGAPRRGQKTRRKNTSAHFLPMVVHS
Sequence of Follistatin-related protein 3 (Homo sapiens) (O95633 whole entry, looked up): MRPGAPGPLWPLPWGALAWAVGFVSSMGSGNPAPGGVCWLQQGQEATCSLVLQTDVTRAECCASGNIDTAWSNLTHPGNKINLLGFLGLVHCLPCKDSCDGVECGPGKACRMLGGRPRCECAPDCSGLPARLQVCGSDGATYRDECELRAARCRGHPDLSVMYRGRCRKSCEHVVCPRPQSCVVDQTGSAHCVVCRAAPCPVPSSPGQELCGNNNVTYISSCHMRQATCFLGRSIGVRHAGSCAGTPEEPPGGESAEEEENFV

`CCOC(=O)C[C@H]1[C@H](OC(=O)c2ccc(C(=O)c3ccccc3)cc2)[C@@H](NC(=O)C2CCCCC2)c2cc(OCCCO)ccc2N1C(=O)Cc1ccc(OC)cc1`: the composite z-score in experiment [1] worked out at 0.331; in experiment [2] it was 0.765; in experiment [3], 0.7; in [5], 0.547; in [6], 0.328; in experiment [7], 0.285. Besides, the composite z-score was found to be 0.459 in experiment [8], 0.0351 in experiment [9] and 0.666 in [10]. For the same compound, the z-score in experiment [4] is 0.0309 (inactive).
Take `Cc1ccc(S[C@]2(C(=O)NCC(C)C)CC(=O)N(C3CCCCC3)[C@@H]2c2ccc(CO)cc2I)cc1`: the composite z-score was 0.42 in experiment [1]; 0.0006 in [2]; 0.421 in experiment [3]; 0.231 in experiment [5]; 0.296 in experiment [6]; 0.21 in experiment [7]. The composite z-score in experiment [8] was 0.468; in experiment [9], -0.147; in [10], 0.83. Also, in [4], the z-score was -1.4 (inactive).
Regarding `CC(C)CCC[C@@H](C)[C@H]1CC[C@@]2(C)C3=C(CC[C@]12C)[C@@]1(C)CC[C@H](OC(=O)c2ccc(N)cc2)C(C)(C)C1CC3` (stereo not given in full), the composite z-score was 0.347 in experiment [1]; -0.285 in [2]; -0.761 in [3]; 0.331 in [5]; 0.833 in [6]; 0.614 in experiment [7]. For the same compound, the composite z-score is 0.587 in [8], 1.4 in [9] and -0.023 in [10]. Further, the z-score in experiment [4] is -0.925 (inactive).
In the case of `CC(C)CNC(=O)[C@@]1(C)c2ccccc2C(=O)N(Cc2ccccc2)[C@H]1c1ccc(CO)cc1`, the composite z-score was 0.651 in experiment [1]; 0.569 in experiment [2]; 1.19 in experiment [3]; -1.21 in experiment [5]; -1.01 in experiment [6]; -1.56 in experiment [7]. The composite z-score in experiment [8] is -2.11; in experiment [9], -1.88; in experiment [10], -1.02. For the same compound, in experiment [4], the z-score was 0.622 (inactive).
For `COCCCNC(=O)[C@@]1(Cc2ccccc2)COC(c2ccc(OCCCO)cc2)=N1`, the composite z-score in experiment [1] is 1.7; in experiment [2], 0.583; in experiment [3], 1.11; in experiment [5], 0.505; in [6], 0.384; in experiment [7], -0.715. In addition, the composite z-score in experiment [8] was -0.776; in [9], -0.688; in experiment [10], 0.065. Besides, the z-score in experiment [4] was -0.37 (inactive).
Consider `COCCOC(=O)N1C(=O)[C@@]2(c3cc(C#CCCO)ccc31)[C@H](C(=O)NC[C@H](O)c1ccccc1)[C@H]1C(=O)O[C@H](c3ccccc3)[C@H](c3ccccc3)N1[C@@H]2c1ccccc1OCCO`, for which the composite z-score in experiment [1] was found to be 0.506; in experiment [2], 0.437; in [3], 0.426; in experiment [5], 1.32; in [6], 1.33; in experiment [7], 0.938. Further, the composite z-score turned out to be 1.41 in experiment [8], 1.06 in experiment [9] and 0.95 in [10]. The z-score in experiment [4] was -0.183 (inactive).
For `C=C(/C(=C/C[C@@H](OC(=O)c1ccncc1)c1cccc(OCCO)c1)c1cc(C(=O)OC)ccc1OC)C(C)C`, the composite z-score is 1.57 in [1]; -0.17 in [2]; -0.115 in experiment [3]; 0.709 in experiment [5]; 0.366 in experiment [6]; -0.0516 in [7]. The composite z-score in [8] is 0.59; in experiment [9] it was 0.0661; in experiment [10] it was 0.635. Further, the z-score in [4] is -0.71 (inactive).
Turning to `CC(C)(C)OC(=O)CC[C@@]1(C(=O)N2CCCCC2)N=C(c2ccc(OCCCO)cc2)O[C@@H]1c1ccccc1N=[N+]=[N-]`, the composite z-score came to 1.13 in experiment [1]; 0.977 in [2]; 0.964 in experiment [3]; 1.19 in [5]; 1.3 in [6]; 0.32 in experiment [7]. In addition, the composite z-score in experiment [8] was 1.1; in [9], -0.139; in experiment [10] it was 0.899. Besides, the z-score in experiment [4] is -0.405 (inactive).
Regarding `Cc1ccc(F)cc1S(=O)(=O)N[C@@H]1CCN(C(=O)c2ccc(OC(C)C)cc2)C1`, the composite z-score in experiment [1] is 0.416; in experiment [2], -0.274; in [3] it was -0.734; in experiment [5], 0.969; in experiment [6], 1; in experiment [7], 0.5. For the same compound, the composite z-score in experiment [8] stood at 1.34; in [9], 0.463; in experiment [10], 0.0062. Further, the z-score in [4] was -0.0035 (inactive).
As to `CN(C)CCCCNC(=O)[C@H]1C[C@H]2C(=O)N[C@@H](CCCC[N+](C)(C)C)C(=O)N2[C@H]1c1cccc(OCCO)c1`, the composite z-score in experiment [1] was 1.57; in experiment [2] it was -0.124; in experiment [3] it was 0.15; in experiment [5], 0.217; in experiment [6], 0.571; in [7], 0.126. Further, the composite z-score in experiment [8] came to 0.738; in experiment [9], 0.797; in experiment [10], 0.877. The z-score in experiment [4] is -0.698 (inactive).
On to `NC(=O)NCC#Cc1ccc2c(c1)[C@]1(C(=O)N2)[C@H](c2ccc(OCCO)cc2)N2[C@H](c3ccccc3)[C@H](c3ccccc3)OC(=O)[C@H]2[C@@H]1C(=O)N1CCCCCCC1`, for which the composite z-score came to 1.72 in [1]; 2.51 in experiment [2]; 1.17 in [3]; 1.5 in experiment [5]; 1.27 in experiment [6]; 1.71 in [7]. Further, the composite z-score in experiment [8] amounted to 1.64; in experiment [9] it was 2.25; in experiment [10], 1.5. For the same compound, in experiment [4], the z-score is 0.238 (inactive).
Take `COC(=O)c1ccc(OC)c(/C=C\CC(CCc2ccccc2)OC(=O)c2ccncc2)c1` (stereo not given): the composite z-score was -0.734 in experiment [1]; -0.264 in experiment [2]; 0.705 in experiment [3]; 0.253 in experiment [5]; -0.453 in experiment [6]; 0.651 in experiment [7]. Besides, the composite z-score in experiment [8] was 1.37; in [9] it was 0.697; in experiment [10], 1.81. The z-score in experiment [4] was -0.387 (inactive).
On to `O=c1c2ccc(Br)cc2nc(-c2ccccc2)n1Cc1cccc(O)c1`, for which the composite z-score in [1] came out at 0.524; in experiment [2], 0.864; in [3], 0.715; in experiment [5] it was 0.528; in experiment [6] it was 0.476; in experiment [7], 0.145. Moreover, the composite z-score was 0.547 in experiment [8], 0.0301 in experiment [9] and 0.41 in [10]. Further, the z-score in experiment [4] is -0.376 (inactive).
Turning to `Cc1ccccc1C(O)C1C=CC2C(=O)N(Cc3ccccc3)C(=O)C2N1n1cnnc1` (stereo not given), the composite z-score is 0.996 in experiment [1]; 0.363 in experiment [2]; 0.118 in experiment [3]; 0.517 in experiment [5]; 0.644 in [6]; -0.126 in [7]. The figures for the composite z-score in experiment [8], in experiment [9] and in experiment [10] were 0.834, 0.189 and 0.837, respectively. Also, the z-score in experiment [4] was -0.512 (inactive).
Regarding `O=C1C[C@@](C(=O)O)(c2ccc([N+](=O)[O-])cc2)[C@@H](c2ccc(CO)cc2)N1CC12CC3CC(CC(C3)C1)C2`, the composite z-score in [1] stood at 1.23; in experiment [2] it was 0.28; in experiment [3], 0.771; in experiment [5], 1.18; in experiment [6], 0.386; in [7] it was 0.259. The values for the composite z-score in [8], in [9] and in experiment [10] were 0.554, -0.148 and 0.532, respectively. Also, the z-score in [4] is 0.66 (inactive).
As to `COCCCNC(=O)[C@@H]1c2ccccc2C(=O)N(c2ccc(C)cn2)[C@H]1c1ccc(CO)cc1`, the composite z-score in experiment [1] was 1.21; in experiment [2], -0.281; in [3] it was 1.01; in experiment [5], -1.87; in experiment [6], -1.19; in experiment [7] it was -2.24. Besides, the composite z-score in experiment [8] was -1.84; in [9] it was -1.42; in experiment [10] it was -1.84. In addition, in experiment [4], the z-score was -0.517 (inactive).
With `C=CCNC(=O)[C@H]1[C@@H]2C(=O)O[C@@H](c3ccccc3)[C@@H](c3ccccc3)N2[C@@H](c2ccc(OCCO)cc2)[C@]12C(=O)N(C(=O)OCCOC)c1ccc(C#CC3=CCCCC3)cc12`, the composite z-score in experiment [1] is 1.39; in experiment [2], 0.0825; in experiment [3] it was -0.0093; in [5], 1.17; in experiment [6], 1.31; in experiment [7] it was 0.475. Moreover, the composite z-score in experiment [8] was determined as 1.11; in experiment [9] it was 0.522; in experiment [10] it was 0.373. In addition, the z-score in experiment [4] was -1.98 (inactive).
